Activity calls are given as the source filed them. Unless noted, no rule for the calls is given here.

Assay [1] can be described thus: resazurin metabolic signal in HepG2 cells – cell-based, resazurin fluorescence, 24 h, PK04 Diversity Set, profiling panel (AID 1172). Conditions: HepG2 viability, higher = more signal. In general terms: Resazurin is reduced to fluorescent resorufin, in cell work by metabolically active cells.
Assay [2] can be described thus: budding yeast growth changes without added modifier – OD600, strain BY4716, 24 h, basal condition, primary screen (AID 1173). The settings on record: S. cerevisiae BY4716 growth, OD600, 24 h; higher = more signal, called active from +8 up or from −8 down.
Assay [3] in a line: viability profiling in MM1S myeloma cells – cell-based, resazurin fluorescence, basal, 24 h, PK04 Diversity Set, profiling panel (AID 1174). The settings on record: higher = more signal, called active from +8 up or from −8 down.
For assay [4], the target named is Dihydroorotate dehydrogenase (quinone), mitochondrial (Plasmodium falciparum (isolate 3D7)) (UniProt Q08210). As to the kind of experiment: inhibition of P. falciparum DHODH – biochemical, C-terminal His tag, absorbance 600 nm, primary screen (AID 1175).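 Also: recombinant parasite enzyme with a five histidine tag at its C terminus.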 The settings on record: PfDHODH enzyme, DCIP absorbance 600 nm; higher = more signal, called active from +8 up or from −8 down.

Assay [5] in a line: inhibition of PAO1 biofilm formation – strain PAO1, LB-PBS medium, absorbance 600 nm, primary screen (AID 1176). The settings on record: P. aeruginosa PAO1 growth/biofilm, A600, 12 h; higher = more signal.
Assay [6] is described as follows: growth modulation of vineyard yeast isolate – strain RM11-1a, OD600, basal, 24 h, primary screen (AID 1177).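 Also: cultures grown under basal conditions with no added stressor.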 Conditions: S. cerevisiae RM11-1a growth, OD600, 24 h; higher = more signal, called active from +8 up or from −8 down.
Assay [7] is described as follows: growth of efflux-deficient E. coli DRC39 – strain DRC39, OD650, 24 h, E. coli filamentation inducers, primary screen (AID 1178).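 Also: growth measured as culture turbidity by optical density at 650 nm.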 Conditions: E. coli DRC39 acrAB, higher = more signal, called active from +8 up or from −8 down.
A short description of assay [8]: growth of efflux-deficient E. coli DRC39 – strain DRC39, OD650, 48 h, E. coli filamentation inducers, primary screen (AID 1179).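 Also: screen aims at cell division blockers that make cells filament.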 The settings on record: E. coli DRC39 delta-acrAB growth, higher = more signal, called active from +8 up or from −8 down.
The nature of assay [9]: viability profiling in RPMI8226 myeloma cells – cell-based, resazurin fluorescence, basal, 24 h, PK04 Diversity Set, profiling panel (AID 1180).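 Also: RPMI8826 multiple myeloma cell line at 5000 cells per well.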 Conditions: higher = more signal.
Assay [10] concerns the target E3 ubiquitin-protein ligase XIAP (Homo sapiens) (UniProt P98170). Put plainly: small molecules binding XIAP protein – biophysical, small-molecule microarray, fluorescence 635 nm, primary screen (AID 1181).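 Also: score merges 667 nm emission and signal to noise over triplicate slides.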 Conditions: higher = more signal.
In assay [11] the test system is XIP peptide (Xip251-270) binding. Put plainly: XIP fragment 251-270 binding compounds – biochemical, small-molecule microarray, fluorescence 635/667 nm, 0.1 µg/mL protein, primary screen (AID 1182). Conditions: fluorescent protein binding, 635 nm, higher = more signal, called active from +8 up or from −8 down.
A further assay concerns XIP peptide (Xip251-270). Put plainly: compounds binding XIP fragment 251-270 – biochemical, small-molecule microarray, fluorescence 635/667 nm, 0.5 µg/mL protein, primary screen (AID 1183). The settings on record: fluorescence 635 nm, higher = more signal.
A short description of assay [12]: blood-stage malaria parasite viability loss – strain 3D7, DAPI fluorescence, 100 nL, primary screen (AID 1184).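 Also: parasites grown inside human red blood cells in medium with human serum.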 Conditions: P. falciparum 3D7 growth, 3 d, higher = more signal.
The target in assay [13] is Homeobox protein Hox-A13 (Mus musculus) (UniProt Q62424). As to the kind of experiment: disruptors of Hoxa13 oligonucleotide interaction – biochemical, fluorescence polarization, labeled oligonucleotide, primary screen (AID 1185). Conditions: Hoxa13:DNA binding, 15 min, higher = more signal, called active from +8 up or from −8 down. (In general: Polarisation of emitted light reports the rotation of a fluorescent probe.)

A short description of assay [14]: blockers of DNA damage checkpoint Chk1 activation – imaging, HeLa, hydroxyurea, phospho-Chk1 antibody, percent positive cells, primary screen (AID 1186). The settings on record: hydroxyurea-induced phospho-Chk1 immunofluorescence imaging, higher = more signal.
Assay [15] is described as follows: blockers of DNA damage checkpoint Chk1 activation – imaging, HeLa, hydroxyurea, phospho-Chk1 nuclear intensity, primary screen (AID 1187). The settings on record: hydroxyurea-induced phospho-Chk1 immunofluorescence imaging, higher = more signal.

E3 ubiquitin-protein ligase XIAP (Homo sapiens), sequence (P98170 whole entry, looked up, the tested form may be a part): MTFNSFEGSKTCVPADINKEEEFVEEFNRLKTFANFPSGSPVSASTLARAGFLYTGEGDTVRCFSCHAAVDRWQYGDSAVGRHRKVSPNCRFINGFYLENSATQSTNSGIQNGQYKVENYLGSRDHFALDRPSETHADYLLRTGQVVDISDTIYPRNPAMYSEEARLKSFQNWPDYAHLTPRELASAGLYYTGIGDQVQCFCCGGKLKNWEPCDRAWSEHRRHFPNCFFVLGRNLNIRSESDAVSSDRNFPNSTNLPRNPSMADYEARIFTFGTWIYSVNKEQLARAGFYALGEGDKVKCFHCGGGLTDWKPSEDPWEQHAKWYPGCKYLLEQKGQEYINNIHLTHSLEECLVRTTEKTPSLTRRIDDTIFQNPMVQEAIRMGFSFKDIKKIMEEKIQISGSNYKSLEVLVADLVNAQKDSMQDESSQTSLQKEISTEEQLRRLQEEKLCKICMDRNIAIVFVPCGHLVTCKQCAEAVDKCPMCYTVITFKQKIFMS
Homeobox protein Hox-A13 (Mus musculus), sequence (Q62424 whole entry, looked up): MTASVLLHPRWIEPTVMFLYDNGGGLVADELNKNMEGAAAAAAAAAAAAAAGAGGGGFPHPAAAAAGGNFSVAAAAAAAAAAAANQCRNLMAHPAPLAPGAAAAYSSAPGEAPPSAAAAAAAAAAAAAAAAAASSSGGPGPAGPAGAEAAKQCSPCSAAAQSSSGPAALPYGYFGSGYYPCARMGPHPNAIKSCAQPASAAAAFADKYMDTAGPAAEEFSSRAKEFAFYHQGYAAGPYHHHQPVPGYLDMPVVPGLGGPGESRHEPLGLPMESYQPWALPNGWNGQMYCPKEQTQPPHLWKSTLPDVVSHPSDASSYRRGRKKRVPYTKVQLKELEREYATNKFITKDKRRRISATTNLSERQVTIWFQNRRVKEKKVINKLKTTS
Dihydroorotate dehydrogenase (quinone), mitochondrial (Plasmodium falciparum (isolate 3D7)), sequence (Q08210 whole entry, looked up): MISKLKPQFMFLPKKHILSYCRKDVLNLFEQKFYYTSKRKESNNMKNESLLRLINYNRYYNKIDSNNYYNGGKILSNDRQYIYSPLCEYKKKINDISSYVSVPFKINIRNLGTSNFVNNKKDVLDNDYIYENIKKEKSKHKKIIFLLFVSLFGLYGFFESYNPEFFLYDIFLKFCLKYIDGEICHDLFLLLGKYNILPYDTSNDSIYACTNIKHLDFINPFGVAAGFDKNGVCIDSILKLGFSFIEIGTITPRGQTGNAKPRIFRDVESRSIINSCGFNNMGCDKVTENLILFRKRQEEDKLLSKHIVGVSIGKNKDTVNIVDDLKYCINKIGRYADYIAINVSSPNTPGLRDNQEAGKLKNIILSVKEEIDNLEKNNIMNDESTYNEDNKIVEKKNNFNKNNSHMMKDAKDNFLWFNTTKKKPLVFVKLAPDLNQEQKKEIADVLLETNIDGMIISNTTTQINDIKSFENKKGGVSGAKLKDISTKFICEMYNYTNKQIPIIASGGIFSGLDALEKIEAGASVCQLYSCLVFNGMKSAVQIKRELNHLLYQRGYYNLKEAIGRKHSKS

On to `COc1cc(C(O)C2C=CC3C(=O)N(c4ccccc4)C(=O)C3N2Nc2ccccc2F)cc(OC)c1OC` (configuration not stated), for which the z-score in [1] was -0.514; in assay [2] it was 0.886 (inactive); in assay [3], -0.565 (inactive); in [5], 0.437 (inactive); in [6] it was 0.881 (inactive); in [7], -0.631 (inactive). Further, the z-score in assay [8] was -0.765 (inactive); in assay [9], -0.17; in assay [12], -0.267; in assay [13] it was -4.84 (inactive); in [14], 0.409 (inactive); in assay [15], -0.477 (inactive). For the same molecule, the composite z-score was 0.0998 (inactive) in assay [4], 0.081 in assay [10], 0.283 (inactive) in assay [11] and 0.737 in the assay with XIP peptide (Xip251-270).
As to `COCCOC(=O)N1C(=O)[C@@]2(c3cc(C#Cc4ccc(OC)cc4)ccc31)[C@H](c1ccc(OCCO)cc1)N1[C@H](c3ccccc3)[C@H](c3ccccc3)OC(=O)[C@H]1[C@@H]2C(=O)NC[C@H](O)c1ccccc1`, the z-score is -0.234 in assay [1]; 3.05 (inactive) in assay [2]; -0.486 (inactive) in assay [3]; 5.17 (inactive) in assay [5]; 3.81 (inactive) in assay [6]; -0.6 (inactive) in [7]. Besides, the z-score in [8] is -0.189 (inactive); in assay [9] it was -0.508; in assay [12] it was -1.66; in [13] it was -0.532 (inactive); in [14] it was 0 (inactive); in assay [15] it was -0.0275 (inactive). The composite z-score is -1.12 (inactive) in assay [4], 0.115 in assay [10], 0.849 (inactive) in assay [11] and 0.713 in the assay on XIP peptide (Xip251-270).
Take `COC(=O)[C@@]1(Cc2ccc(OC)cc2)[C@H]2c3cc(C(=O)N4CCCC4)n(CCn4cc([N+](=O)[O-])nc4C)c3C[C@H]2CN1C(=O)c1ccccc1`: the z-score in assay [1] was -0.916; in assay [2], 0.477 (inactive); in assay [3], -1.72 (inactive); in assay [5], 2.04 (inactive); in assay [6] it was -0.123 (inactive); in [7], -0.784 (inactive). The z-score in assay [8] was -0.552 (inactive); in assay [9] it was -1.65; in assay [12] it was -1.73; in assay [13], -2.67 (inactive); in assay [14], 1.65 (inactive); in assay [15], 1.22 (inactive). The composite z-score in assay [4] is -0.329 (inactive); in assay [10], 0.111; in assay [11] it was 1.13 (inactive); in the assay with XIP peptide (Xip251-270) it was 0.359.
For the molecule `C=CCOC(=O)[C@H]1[C@@H]2C(=O)O[C@@H](c3ccccc3)[C@@H](c3ccccc3)N2[C@@H](c2ccc(OCCOC(=O)[C@H]3C[C@H]4C(=O)N[C@@H](CC(C)C)C(=O)N4[C@H]3c3ccc(O)cc3)cc2)[C@]12C(=O)Nc1ccccc12`, the z-score in assay [1] was 0.0682; in [2], 1.1 (inactive); in [3], 0.407 (inactive); in assay [5] it was 2.65 (inactive); in [6] it was 2.67 (inactive); in [7], 0.376 (inactive). Besides, the z-score in assay [8] is 1.02 (inactive); in assay [9], 0.862; in [12], -1.49; in assay [13], 0.832 (inactive); in [14], 0.109 (inactive); in assay [15] it was -0.0249 (inactive). Besides, the composite z-score is -0.976 (inactive) in assay [4], -0.0078 in assay [10], 0.386 (inactive) in [11] and 0.818 in the assay with XIP peptide (Xip251-270).
As for `CCC(CC)C(O)C1C=CC2C(=O)N(c3ccccc3)C(=O)C2N1Nc1ccccc1F` (configuration not stated), the z-score is 0.85 in assay [1]; 0.153 (inactive) in assay [2]; -0.0479 (inactive) in assay [3]; 0.67 (inactive) in assay [5]; -0.0886 (inactive) in assay [6]; -0.551 (inactive) in [7]. For the same molecule, the z-score was 0.164 (inactive) in assay [8]; 0.181 in assay [9]; -0.0776 in assay [12]; -3.13 (inactive) in assay [13]; -0.121 (inactive) in assay [14]; -0.175 (inactive) in [15]. Also, the composite z-score in [4] was 1.57 (inactive); in assay [10], 0.172; in assay [11] it was 0.977 (inactive); in the assay with XIP peptide (Xip251-270), -0.243.
Regarding `CCOC(=O)C1=CC[C@@H](c2ccccc2)N(S(=O)(=O)c2ccc(C)cc2)[C@H]1c1ccccc1I`, the z-score in assay [1] was 0.76; in [2], 1.25 (inactive); in [3] it was -0.0131 (inactive); in assay [5] it was 1.05 (inactive); in assay [6], -0.217 (inactive); in assay [7], 0.254 (inactive). Further, the z-score in assay [8] was 0.202 (inactive); in assay [9] it was -1.16; in assay [12], -2.07; in assay [13] it was -1.19 (inactive); in [14], 0.0035 (inactive); in [15], -0.763 (inactive). In addition, the composite z-score in assay [4] is -0.158 (inactive); in assay [10], -0.123; in [11], -0.0622 (inactive); with XIP peptide (Xip251-270), 0.77.
On to `C=CCOC(=O)[C@H]1[C@@H]2C(=O)O[C@@H](c3ccccc3)[C@@H](c3ccccc3)N2[C@@H](c2ccc(OCCOC(=O)[C@@H]3C[C@@H]4C(=O)N[C@@H](CCCC[N+](C)(C)C)C(=O)N4[C@@H]3c3ccc(O)cc3)cc2)[C@]12C(=O)Nc1ccc(I)cc12`, for which the z-score in assay [1] is -0.0156; in assay [2], 0.118 (inactive); in assay [3], -1.17 (inactive); in assay [5], 1.12 (inactive); in assay [6], 2.46 (inactive); in assay [7], -1.46 (inactive). Besides, the z-score in [8] was -1.11 (inactive); in assay [9] it was -0.854; in assay [12], 0.0373; in assay [13] it was 6.46 (inactive); in assay [14], -0.337 (inactive); in [15], -0.0674 (inactive). The composite z-score is -2.21 (inactive) in assay [4], 0.261 in assay [10], 0.557 (inactive) in [11] and 0.765 in the assay with XIP peptide (Xip251-270).

These data come from PubChem BioAssay.
